Consider 40 molecules from PubChem BioAssay (Tox21).

Each structure is given as a SMILES string. Records with an inconclusive call do not appear. A number with no mark means an inactive call. Activity calls are given as the source filed them. Calls come from the whole dose curve.
% is set by controls: 0 for no effect and ±100 for the full control effect; potency is the fitted concentration of half-maximal effect.

Beta-2 adrenergic receptor (Homo sapiens), sequence (P07550 whole entry, looked up): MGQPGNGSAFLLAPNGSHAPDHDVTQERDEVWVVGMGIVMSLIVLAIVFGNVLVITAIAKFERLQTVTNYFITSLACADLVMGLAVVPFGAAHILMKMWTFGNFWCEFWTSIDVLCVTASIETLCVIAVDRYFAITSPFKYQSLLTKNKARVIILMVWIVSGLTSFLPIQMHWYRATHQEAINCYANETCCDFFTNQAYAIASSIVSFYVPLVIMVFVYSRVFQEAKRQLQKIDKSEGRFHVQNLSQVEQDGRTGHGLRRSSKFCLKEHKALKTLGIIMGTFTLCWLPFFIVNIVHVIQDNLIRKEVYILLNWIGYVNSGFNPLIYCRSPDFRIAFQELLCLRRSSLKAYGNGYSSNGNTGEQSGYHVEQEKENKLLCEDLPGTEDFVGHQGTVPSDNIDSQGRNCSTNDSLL

The target of this assay is Beta-2 adrenergic receptor (Homo sapiens) (UniProt P07550). The assay can be described thus: Adrenergic beta2 receptor (ADRB2) small molecule antagonists, cell-based qHTS assay (AID 1963592). Note: nearly all actives have a fitted effect of over 50% in size. As to conditions: CHO-ADRB2 cells, isoproterenol-stimulated cAMP HTRF ratio, 0.5 h; series mostly up to 92.4 µM; activity change, negative = inhibition: at the top concentration. The text has this:
U.S. Tox21 Program National Center for Advancing Translational Sciences [NCATS] Division of Preclinical Innovation [DPI] U.S. Environmental Protection Agency [EPA] National Institutes of Environmental Health Sciences [NIEHS] National Toxicology Program [NTP] U.S. Food and Drug Administration [FDA] Tox21 Assay Overview: Beta adrenergic receptors (Beta-ARs) belong to the G-protein coupled receptor (GPCR) superfamily, includes three subtypes - beta1, beta2, and beta3. Beta1-AR is the predominant receptor subtype expressed in the heart, and beta2-AR is expressed in the kidney, lung, blood vessel and in the heart, and beta3 is found in the adipocytes. Beta1 and 2 ARs couple to Gs protein and elevate cyclic adenosine mono phosphate (cAMP), which activates protein kinase A and leads to the downstream signaling responsible for the physiological actions. Beta-AR agonists or antagonists are the most prescribed therapeutic agents for heart failure and asthma, and these were one of the first target receptors for the rational drug design. Tox21 10K compound library was screened using the cAMP-Gs dynamic assay (Cisbio Bioassays, Shelton, CT) to identify agonists/antagonists of the Gs-coupled human adrenergic, beta2 receptor (ADRB2) in the CHO-ADRB2 cell line (Codex BioSolutions, Inc. Gaithersburg, MD), which stably over-expresses ADRB2. The principle of cAMP-Gs dynamic assay is based on HTRF technology, which facilitates the fluorescence resonance energy transfer (FRET) between donor Europium cryptate and acceptor d2-labeled cAMP. The cAMP generated within cells competes with the red acceptor, d2-labled cAMP, for binding to the monoclonal anti-cAMP-cryptate (Europium donor). An increase in intracellular cAMP leads to the disruption of FRET signal, and the signal is inversely proportional to the cAMP concentration. Propranolol HCl (Sigma-Aldrich, St. Louis, MO) was used as a positive control in the screening.
Tox21 Assay Protocol Summary: CHO-ADRB2 cells were dispensed at 1,000/well in 4uL assay medium into white/solid 1536-well plates (Greiner Bio-One North America Inc., Monroe, NC) using a Multidrop Combi dispenser (ThermoFisher Scientific, Waltham, MA). The assay plates were incubated at 37C and 5% CO2 for an overnight (18-20hr). Then positive control and test compounds dissolved in DMSO were transferred to the assay plates at 23nL using a Pintool station (Wako, San Diego, CA). Following the compound and positive control transfer, 1uL agonist-stimulation mix containing 1nM Isoproterenol HCl, 100uM IBMX and 25uM Ro-20-1724 was added to each well of the assay plates using BioRAPTR Flying Reagent Dispenser (FRD, Beckman Coulter, Brea, CA). The assay plates were incubated at room temperature for 0.5hr. Then 2.5ul each d2-labled cAMP and anti-cAMP-cryptate solutions were added separately to each well of the assay plates using an FRD and the assay plates were incubated at room temperature for 1hr. The fluorescence signal was measured at two different wavelengths (665nm and 615nm) using an Envision plate reader (Perkin Elmer, Shelton, CT). Data were expressed as the ratio of 665 nm/615 nm.
(Quantitative high-throughput screening tests each substance at several concentrations.)
Consider `CCOc1cc([N+](=O)[O-])c(OCC)cc1N1CCOCC1`, for which the “activity change, negative = inhibition” value was -0.0727%.

For the molecule `CC(=O)N[C@@H](CCC(N)=O)C(=O)O`, the “activity change, negative = inhibition” value was 3.9% [at 42.5 µM].

For the molecule `CCN(CC)CCOCCOC(=O)C1(c2ccccc2)CCCC1`, the “activity change, negative = inhibition” value is -2.16% [at 42.5 µM].

For `CN1CC(=O)NC1=N`, the “activity change, negative = inhibition” value is -5.12% [at 42.5 µM].

Regarding `O=C1c2ccccc2C(=O)N1CO`, the “activity change, negative = inhibition” value was 0.328%.

Consider `NC(=O)CC[C@@H]1NC(=O)[C@H](Cc2ccccc2)NC(=O)[C@H](Cc2ccc(O)cc2)NC(=O)CCSSC[C@@H](C(=O)N2CCC[C@H]2C(=O)N[C@@H](CCCN=C(N)N)C(=O)NCC(N)=O)NC(=O)[C@H](CC(N)=O)NC1=O`, for which the “activity change, negative = inhibition” value is 10.6% [at 42.5 µM].

As for `O=C(O)P(=O)(O)O`, the “activity change, negative = inhibition” value is 0.125% [at 42.5 µM].

In the case of `CC(=O)Nc1ccc(S(N)(=O)=O)cc1`, the “activity change, negative = inhibition” value was 1.04%.

Consider `O=C(Nc1ccccc1)c1ccccc1O`, for which the “activity change, negative = inhibition” value was -12.2%.

Take `COc1c(C)c2c(c(O)c1C/C=C(\C)CCC(=O)O)C(=O)OC2`: the “activity change, negative = inhibition” value is 7.42% [at 42.5 µM].

Consider `COC(=O)C(C)O` (stereo not given), for which the “activity change, negative = inhibition” value was -3.07%.

As for `Oc1c(Br)cc(Br)c2cccnc12`, the “activity change, negative = inhibition” value is -4.48% [at 42.5 µM].

For `CC(=O)c1c(C)cc(C(C)(C)C)cc1C`, the “activity change, negative = inhibition” value is 1.49%.

As to `CCCCCCCCCCCl`, the “activity change, negative = inhibition” value was -5.09%.

As to `CC(C)(C)c1n[nH]c(=S)n(N)c1=O`, the “activity change, negative = inhibition” value is 0.695%.

As to `Cc1c(Cn2ccnc2)c2ccccc2n1CCC(=O)O`, the “activity change, negative = inhibition” value is 0.353% [at 42.5 µM].

Turning to `CC(NN)c1ccccc1` (stereo not given), the activity change, negative = inhibition was 10.7% [at 19 µM].

For `O=C1[C@H]2CCCC[C@H]2C(=O)N1CCCCN1CCN(c2nsc3ccccc23)CC1`, the “activity change, negative = inhibition” value is -21.6% [at 42.5 µM].

On to `NCCS`, for which the “activity change, negative = inhibition” value is 0.454% [at 42.5 µM].

Take `CCc1cc(S(=O)(=O)O)c2cc(C(C)C)cccc1-2`: the “activity change, negative = inhibition” value was -5.09% [at 42.5 µM].

Consider `c1cc(N(CC2CO2)CC2CO2)ccc1Cc1ccc(N(CC2CO2)CC2CO2)cc1` (stereo not given), for which the “activity change, negative = inhibition” value was -3.27%.

`CCN(CC)CCOC(=O)C(c1ccccc1)c1ccccc1`: the “activity change, negative = inhibition” value is -2.31% [at 42.5 µM].

In the case of `Cc1ccnc2ccccc12`, the “activity change, negative = inhibition” value was 1.54%.

On to `CCCC1CCC(=O)O1` (stereo not given), for which the “activity change, negative = inhibition” value was 6.8%.

`CCCCCCCCN`: the “activity change, negative = inhibition” value was 0.843%.

Regarding `COc1cc(OC)cc(OC)c1`, the “activity change, negative = inhibition” value is 5.13% [at 42.5 µM].

Regarding `CC(C)C[C@@H]1[C@H](c2ccccc2)OC(=O)N1CCCN1CCCCCC1`, the “activity change, negative = inhibition” value was 0% [at 42.5 µM].

Regarding `C/C(=N\O)c1ccc(OCC(=O)N2CCCCC2)cc1`, the “activity change, negative = inhibition” value was 1.69% [at 42.5 µM].

Consider `C/C=C(/C(=C/C)c1ccc(O)cc1)c1ccc(O)cc1`, for which the “activity change, negative = inhibition” value was 1.59% [at 42.5 µM].

Turning to `CCOC(=O)CC`, the “activity change, negative = inhibition” value was -7.19%.

`Cc1cc2c(cc1S(N)(=O)=O)S(=O)(=O)CCC2`: the “activity change, negative = inhibition” value is 2.63% [at 42.5 µM].

`CCCCCO`: the “activity change, negative = inhibition” value was 0.884%.

As for `CC1CCCCC1`, the “activity change, negative = inhibition” value was -4.45%.

As to `O=C(Nc1ccccc1)Nc1ccccc1`, the Potency was 68.9 µM (active).

`CC(C)(C)NSc1nc2ccccc2s1`: the “activity change, negative = inhibition” value was -0.627%.

Turning to `CCCCCCCCCC#N`, the “activity change, negative = inhibition” value is -9.51%.

In the case of `CCOC(=O)COc1ccc(C)cc1`, the “activity change, negative = inhibition” value is -8.18%.

As for `CCN(CC)C(=O)Nc1ccc(OCC(O)CNC(C)(C)C)c(C(C)=O)c1` (stereo not given), the Potency was 0.0473 µM (active).

Turning to `CCCC(=O)C(=O)O`, the “activity change, negative = inhibition” value was 1.82%.

On to `O=c1[nH]cnc2ccccc12`, for which the “activity change, negative = inhibition” value was 9.21%.
